# Reference: PubChem BioAssay (NCI)
# The panel holds about 83,000 compounds, 20% with a hit somewhere; the sample as a whole holds those more often.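 Treatment: one concentration, 48 hours, 96-well format. Scoring: percent growth, with anything below 10 considered active.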 Values without a mark were called inactive. Active and inactive are the calls of the source.
# System: NCI-H23 lung
# Assay: NCI-60 one-dose screen, 48 h (100 = growth as untreated, 0 = no growth, -100 = all killed)
# Conditions: 10 µM unless noted
row,SMILES,growth
1,C=C(c1ccc(C(=O)O)c(F)c1)c1cc2c(cc1C)C(C)(C)CCC2(C)C,80%
2,C[C@@H]1CN(c2cnc(C(=O)Nc3cc(F)cc4cccnc34)cn2)C[C@H](C)N1,63%
3,c1cc(OCCN2CCCCC2)ccc1CNc1ccc2nc(CCC3CCCCC3)[nH]c2c1,73.8%
4,COc1cc(/C=C/C(=O)c2cc(OC)c(OC)c(OC)c2)ccc1Oc1nc2c(c(=O)n(C)c(=O)n2C)n1C,-51.1% (active)
5,Clc1cccc(C2Cc3cnccc3-c3[nH]c4ccncc4c32)c1 (configuration not stated),35%
6,C=CCn1cc(-c2nc3ccccc3s2)c2cc(-c3ccc4c5c(cccc35)C(=O)N(CCO)C4=O)ccc21,99.7%
7,CC(C)CCC[C@@H](C)[C@H]1CC[C@H]2[C@@H]3CC=C4c5sc(Nc6cc(C(F)(F)F)cc(C(F)(F)F)c6)nc5CC[C@]4(C)[C@H]3CC[C@]12C,93.4%
8,COc1ccccc1/C=C/C(=O)Nc1ccc(F)cc1,88.2%
9,c1ccc(-c2ccc3c(c2)C2(CCNCC2)CN3)cc1,86.3%
10,CN(C)c1ccc(C(=S)c2ccc(N(C)C)cc2)cc1,78.9%
11,CCN(CC)CCCNc1cc(OC)c(OC)c2cccnc12,7.1% (active)
12,COc1cc(/C=C2\C(=O)N(CCCOc3cc(O)c4c(=O)cc(-c5ccccc5)oc4c3)c3ccccc32)cc(OC)c1O,87.9%
13,COC12C=C/C(=C(/C(=O)OCc3cncnc3)C(=O)CCCCCCCCC3(OC)C=C/C(=C(/C(=O)OCc4cncnc4)C(=O)CCCCCCCC1)O3)O2,-49.9% (active)

# System: NCI-H226 lung
# Assay: as above
# Conditions: 10 µM unless noted
row,SMILES,growth
1,COC(=O)[C@]1(C)CCC[C@]2(C)[C@H]3C[C@@H]4[C@H]5[C@@H]6CC/C(=N\OCC/C(N)=N/O)[C@H]5[C@@]3(CC[C@H]21)CC4(C(C)C)O6,83.7%
2,c1cc(OCCN2CCCCC2)ccc1CNc1ccc2nc(CCC3CCCCC3)[nH]c2c1,36.2%
3,COc1cc(/C=C/C(=O)c2cc(OC)c(OC)c(OC)c2)ccc1Oc1nc2c(c(=O)n(C)c(=O)n2C)n1C,-35.4% (active)
4,c1ccc(-c2ccc3c(c2)C2(CCNCC2)CN3)cc1,95.9%
